Screen size: about 5,500 compounds; about 2,000 (36%) were called active. Inconclusive results (about 18%) are left out. No stated cut-off is given here; in the data, active means normalized growth mostly below about 0.91 (no sharp cut-off); inconclusive means no clear call, values can overlap the other calls; inactive means mostly above about 0.92. Some of the results follow.
Experiment: chemical genetic growth profiling, strain panel (AID 1159580);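 further: tested at 20 µM; growth read once vehicle control cultures reached saturation at 30 °C; 1 = growth at the plate median or of vehicle wells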
Conditions: S. cerevisiae deletion strains, growth OD

Measured: normalized growth

O=C(Nc1cccc(C(=O)Nc2ccc(S(=O)(=O)O)c3cc(S(=O)(=O)O)cc(S(=O)(=O)O)c23)c1)Nc1cccc(C(=O)Nc2ccc(S(=O)(=O)O)c3cc(S(=O)(=O)O)cc(S(=O)(=O)O)c23)c1
inactive: locus YAL040C, strain CLN3, stronger effect = lower value 1.05 | locus YCL061C, strain MRC1 (second series), stronger effect = lower value 0.981 | locus YDR150W, strain NUM1, stronger effect = lower value 0.976 | locus YDR363W, strain ESC2, stronger effect = lower value 1.02 | locus YER002W, strain NOP16, stronger effect = lower value 0.968 | locus YMR263W, strain SAP30, stronger effect = lower value 0.973 | locus YNL153C, strain GIM3, stronger effect = lower value 0.977 | locus YNL175C, strain NOP13, stronger effect = lower value 0.978 | locus YNL197C, strain WHI3, stronger effect = lower value 0.968 | locus YNL224C, strain SQS1, stronger effect = lower value 0.981 | locus YOR083W, strain WHI5 (second series), stronger effect = lower value 0.97
